From PubChem BioAssay AID602449 (Sanford-Burnham Center for Chemical Genomics, 2012)
Out of some 360,000 compounds screened, about 5,000 (1.4%) were called active.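 How the source made its calls: active means inhibition of 50% or more, scaled per plate between neutral and stimulator controls; inactive means the rest.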 What follows is part of a selection rich in actives, with near analogues and random picks from the rest.

Test: blockers of Ca2+-induced mitochondrial swelling – biochemical, isolated mouse mitochondria, absorbance, primary screen (AID 602449);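 further: 0% = DMSO wells given calcium and 100% = 1 mM EGTA wells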
Details: 30 min, at 10 µM, hits give high values

inhibition, inactive:
Cc1ccc(C)c(NC(=S)NCC(c2cccnc2)N2CCOCC2)c1 (stereo unspecified) -1.7%
CN(Cc1cnccn1)C(=O)c1cc(COc2cccc(C(F)(F)F)c2)on1 0%
Cc1cc(C)n(CCNS(=O)(=O)c2ccc(Cl)cc2)n1 0%
O=C(c1cc(COc2c(F)cccc2F)on1)N1CCSCC1 2%
CCOC(=O)N1CCN(C(=O)c2nn(-c3ccc(C)cc3)c(=O)c3c2c2ccccc2n3C)CC1 11.3%
COc1ccc(N(C)S(=O)(=O)c2ccc3c(c2)CC(C)N3C(=O)C2CC2)c(OC)c1 (stereo unspecified) 0.9%
O=c1c2ccccc2nc2n1C(CSc1ccc(Cl)cc1)CN2 (stereo unspecified) -1.7%
Cc1ccccc1CNC(=O)CCC(=O)N1Cc2ccccc2Oc2ncccc21 -0.6%
CCN1CCN(Cc2c(O)ccc3c(=O)c(-c4ccc(OC)c(OC)c4)c(C(F)(F)F)oc23)CC1 -2%
Cc1ccc(-c2c[n+](=O)c3c(n2[O-])CCC3)cc1 0.3%
Cc1[nH]c2ccccc2c1-c1ccc(Cl)nn1 -1%
Nc1nnc(SCC(=O)NCC(=O)Nc2ccc(F)c(F)c2F)s1 -2.5%
O=C(NCc1cc(C(F)(F)F)cc(C(F)(F)F)c1)C1CC(c2cccc(F)c2)=NO1 (stereo unspecified) 2%
CCOc1ccc(OCC(=O)Nc2c3c(nn2C(C)(C)C)CS(=O)(=O)C3)cc1 1.2%
CCN(CC)CCCN1C(=O)C(=O)/C(=C(/O)c2c(C)nc3ccccn23)C1c1ccc(C)o1 (stereo unspecified) 1.3%
COc1ccccc1C(=O)NC(=S)Nc1ccccc1N1CCCCC1 1.3%
CCc1nc2ccc(C(=O)NCCNC(C)=O)cn2c1N(CC)Cc1cccc(Br)c1 -0.2%
COc1ccc(C2c3[nH]c4ccccc4c3CCN2CCCn2cccn2)cc1C (stereo unspecified) -1.1%
COc1ccc(OCCCC(=O)Nc2nnc(C3CCCO3)s2)cc1 (stereo unspecified) 1.4%
COc1ccc(NC(=O)CN(C)C(=O)c2cc(C3CC3)nn2-c2ccccc2)cc1 -0.5%
CC(C)(C)C(=O)NC(NC(=S)Nc1ccc(S(N)(=O)=O)cc1)C(Cl)(Cl)Cl (stereo unspecified) -2.5%
Cc1cc(C)c(NC(=O)CSc2nc3ccncc3[nH]2)c(C)c1 -1.3%
O=C(NCCOc1ccccc1Cl)C(=O)Nc1ccccc1 -1.3%
COc1ccc(C(N)c2csc(NC(=O)Nc3cccc(C(F)(F)F)c3)n2)cc1 (stereo unspecified) 0.9%
COc1ccc(N2CC(C(=O)NCCN3C(=O)S/C(=C\c4cccnc4)C3=O)CC2=O)c(OC)c1 (stereo unspecified) -0.2%
Cc1ccc(-n2cc(CN(C)Cc3nccn3C)c(-c3cccc(C)c3)n2)cc1 0.5%
O=C(Nc1cccc(F)c1)NC1CCCCCCC1 46.7%
COC(=O)c1c(C)[nH]c(C(=O)NCCc2ccc(S(N)(=O)=O)cc2)c1C 0.1%
COc1ccccc1OCCNc1cc(N2CCOCC2)ccc1[N+](=O)[O-] 2.8%
C/C(=N\Nc1ccc(S(N)(=O)=O)cc1[N+](=O)[O-])c1cccs1 2.3%
COc1ccc(C(C)(O)c2nc(-c3cc(F)cc(F)c3)cs2)cc1 (stereo unspecified) 1.2%
CN(C)C(=O)c1cc(Br)ccc1Cl 1.1%
CCOC(=O)Nc1ccc2c(c1)N(C(=O)CCCl)c1ccccc1[S@]2=O -1.2%
COCCn1c(CN(Cc2ccccc2)Cc2ccccc2)nc2c1c(=O)n(C)c(=O)n2C 0.9%
Cc1nc2nc(SCC(=O)c3ccccc3)[nH]c2cc1Br 9.9%
O=C(CN(C(=O)CCC(=O)Nc1nccs1)c1ccc(F)cc1)NCc1ccc2c(c1)OCO2 -0.8%
CCOC(=O)C1=C(CC)Nc2ccccc2N=C1N 1.2%
Cc1csc(NC(=O)CSc2nnc(-c3cccnc3)o2)n1 -0.1%
O=C1NC[C@H](CCCCN2C[C@H](Cc3ccccc3)N(Cc3ccccc3)C(=O)C2=O)N(CCc2ccc(O)cc2)C1=O -0.9%
COc1ccccc1NC(=O)CCSc1nnc(-c2ccc(O)cc2)o1 -1.6%
COc1ccc(NC(=O)c2sc(=O)n(Cc3ccc(S(=O)(=O)N(C)C)cc3)c2C)cc1 -1.7%
Cc1ccc(OCc2nnc(NC(=O)OCC(C)C)s2)cc1 0%
CCOC(=O)N1CCN(C(=O)C2CCN(S(=O)(=O)c3cc(Cl)ccc3OCC)CC2)CC1 -0.2%
CCOC(=O)C1(Cc2ccc(O)cc2)NC(c2ccccc2F)C2C(=O)N(C)C(=O)C21 (stereo unspecified) -1.2%
CC(C)(c1ccccc1)c1ccc(OCCN2CCCC2)cc1 2%
O=S(=O)(Nc1cccc(-c2ccc(N3CCOCC3)nn2)c1)c1ccc(Cl)c(Cl)c1 -0.6%
CC1(C)S[C@@H]2[C@H](NC(=O)COc3ccccc3)C(=O)N2C1C(=O)OCc1ccccc1 (stereo partly specified) 2.2%
Cc1ccc(C)c(NC(=O)C2CC(=O)N(C(C)C)C2)c1 (stereo unspecified) -0.7%
Cc1c(NC(=S)NC(=O)CCc2ccccc2)c(=O)n(-c2ccccc2)n1C 0.3%
Cc1cc(C)c(NC(=O)CS(=O)CC(=O)Nc2cccnc2)c(C)c1 (stereo unspecified) -1.4%
c1csc(-c2nnc(COc3ncnc4sccc34)o2)c1 1.9%
CN(CC(=O)Nc1ccc(S(=O)(=O)N2CCCC2)cc1)Cc1ccc(Cl)c(Cl)c1 3.3%
COc1ccccc1C1C(C#N)=C(N)Oc2c1c(-c1ccccc1)nn2-c1ccccc1 (stereo unspecified) 43.7%
Cc1cc(NC(=O)OC(C)C)ccc1-c1ccc(NC(=O)OC(C)C)cc1C 0.8%
O=C(Nc1ccc(N2C(=O)c3cccc4cccc(c34)C2=O)cc1)c1ccc(N2CCCCC2)c([N+](=O)[O-])c1 1.1%
COc1ccccc1N(CC(=O)Nc1ccc(C(F)(F)F)cc1)S(C)(=O)=O -0.2%
COCCSc1nnc(NC(=O)c2cc(OC)c(OC)cc2[N+](=O)[O-])s1 -2.4%
O=C(NCCc1ccccc1)c1ccc2c(c1)N(Cc1ccccc1)CCS2 0.6%
Cn1c(=O)c2c(nc(CN3CCOCC3)n2Cc2ccccc2)n(C)c1=O 0.1%
CN(Cc1cccs1)C(=O)Cc1c[nH]c2ccccc12 0.8%
CCCC1CC(C)(C(=O)Cn2[nH]c(=O)ccc2=O)OC1=O (stereo unspecified) -1.2%
Cc1cc(C)cc(NC(=O)COC(=O)c2cc(C)oc2C)c1 0.5%
CCc1c(C)sc(NC(=O)c2cccs2)c1C(N)=O -0.6%
O=C(CSc1nc(=O)n2ccccc2n1)Nc1ccc2c(c1)OCCO2 -1.6%
COc1cccc(NC(=O)CSc2nnc(Cc3ccc(OC)c(OC)c3)o2)c1 -0.5%
O=C(NCCN1C(=O)S/C(=C\c2cccnc2)C1=O)c1cccc(OC(F)F)c1 2.4%
CCc1ccc(C(=O)CSc2nnc(C)c(=O)[nH]2)cc1 0.8%
COc1ccc(N2CCN(C(=O)[C@@H](NC(=O)c3cc(OC)cc(OC)c3)C(C)C)CC2)cc1 0.3%
Cn1c(SCC(=O)N/N=C/c2ccc(O)c(O)c2)nc2ccccc21 2.9%
O=C(COC(=O)C1CC2C=CC1C2)Nc1ccccc1 (stereo unspecified) -0.1%
Cc1ccc(-c2cc(C(=O)NCc3cn(C)nc3C)c3cc(Br)ccc3n2)cc1 1.7%
CC1(C)CCSC(/C=C/c2ccccc2)=N1 1.3%
Cc1ccc(CNC(=O)CCC(=O)N2CC(C)Sc3ccccc32)cc1 (stereo unspecified) -1.8%
CC(Oc1ccc(F)cc1)C(=O)Nc1ccccc1C(=O)NC1CC1 (stereo unspecified) -1.6%
COc1ccc(S(=O)(=O)NCC2CCCN(C(=O)c3occc3C)C2)cc1 (stereo unspecified) -0.5%
Cc1ccnc(NC(=O)CCC(=O)N(CC(=O)NCc2ccccc2)Cc2ccco2)c1 -0.3%
COc1ccc(S(=O)(=O)N2CCOCC2)cc1NC(=O)Cc1c(F)cccc1Cl -0.8%
COc1cccc(-c2cc3nc(NCc4ccccc4OC)n(C)c(=O)c3s2)c1 1.9%

inhibition, active:
O=C(NC1CCN(Cc2ccccc2)CC1)c1cc(Br)c(Br)[nH]1 66.2%
S=C(NCCCc1ccccc1)Nc1ccc(Br)cc1 85.9%
Cc1ccc(CC(=O)Nc2ccc(OC(F)F)c(Cl)c2)cc1C 60%
FC(F)(F)COc1nc(N2CCCCC2)nc(N2CCNCC2)n1 78.3%
Cc1cccc(-c2nc3ccc(C(=O)NCCN4CCN(C)CC4)cc3nc2-c2cccc(C)c2)c1 55.9%
CCOC(=O)N1CCN(C(=O)C2CCN(c3ncnc4c3sc3cccc(F)c34)CC2)CC1 50%
COc1ccccc1Oc1ccc(S(=O)(=O)Nc2cccnc2)cc1 82.5%
CC(C)S(=O)(=O)c1csc(NC(=O)Nc2ccc(Cl)cc2)c1Cl 88.8%
CC(C)c1ccc(NC(=S)NC2CC3C=CC2C3)cc1 (stereo unspecified) 73.8%
Cc1nn(Cc2ccccc2)c2c1C(c1ccccc1)C(C#N)=C(N)O2 (stereo unspecified) 81.3%
COc1cccc(CNc2nc(NCc3cccs3)nc3ccsc23)c1 77.8%
Cn1nccc1C(=O)NC1CCCc2c1cnn2-c1ccccc1F (stereo unspecified) 102%
Cc1ccc(-c2noc(CCC(=O)Nc3ccccc3N3CCN(C)CC3)n2)cc1 79.9%
CCOC(=O)N1CCN(C(=O)c2ccc3c(c2)N(Cc2ccc(C)cc2)CCS3)CC1 89%
O=C(CSc1nc2ccc([N+](=O)[O-])cc2[nH]1)c1ccc(Cl)cc1 104%
C=CC[n+]1c(-c2ccc(C)cc2)csc1NNC(=O)Nc1ccccc1 86.7%
COc1cccc(CNS(=O)(=O)c2ccc3c(c2)CC(C)N3C(=O)C2CCC2)c1 (stereo unspecified) 90.4%
Cn1nc(C(F)(F)F)c(C(=O)Nc2cccc(C(F)(F)F)c2)c1SCc1ccc(Cl)cc1 71.2%
